Results taken from PubChem BioAssay AID1159580 (chemical genetic matrix, 2015).
“And” between values parts separate entries of the source, which are not always exact repeats. Identical values can stand only once. The campaign covered roughly 5,500 compounds. About 2,000 (36%) were called active. About 18% were inconclusive and are not listed. Cut-off read from the data, not from the text of the source: active = normalized growth mostly below about 0.91 (no sharp cut-off); inconclusive = no clear call, values can overlap the other calls; inactive = mostly above about 0.92. This is one part of the list.

Assay: chemical genetic growth profiling, strain panel (AID 1159580);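 note: tested at 20 µM; growth read once vehicle control cultures reached saturation at 30 °C; 1 = growth at the plate median or of vehicle wells; lower values mean less growth of the strain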
Settings: S. cerevisiae deletion strains, growth OD

Measured: normalized growth

CCOc1ccc(NC(C)=O)cc1
inactive: locus YAL013W, strain DEP1, stronger effect = lower value 1.02 | locus YAL021C, strain ccr4, stronger effect = lower value 1.01 | locus YAL026C, strain drs2, stronger effect = lower value 1.01 | locus YAL030W, strain snc1, stronger effect = lower value 1.02 | locus YBL061C, strain skt5, stronger effect = lower value 1.02 | locus YBR009C, strain hhf1, stronger effect = lower value 1.01 | locus YBR021W, strain FUR4, stronger effect = lower value 0.963 | locus YBR023C, strain chs3, stronger effect = lower value 1.01 | locus YBR171W, strain sec66, stronger effect = lower value 1.02 | locus YBR229C, strain ROT2, stronger effect = lower value 1 | locus YBR231C, strain swc5, stronger effect = lower value 1.02 | locus YBR279W, strain paf1, stronger effect = lower value 1.01 | locus YCL011C, strain gbp2, stronger effect = lower value 1.02 | locus YCL016C, strain dcc1, stronger effect = lower value 1.02 | locus YCL029C, strain bik1, stronger effect = lower value 0.989 | locus YCL061C, strain MRC1, stronger effect = lower value 1.01 | locus YCL069W, strain vba3, stronger effect = lower value 1.02 | locus YCR088W, strain abp1, stronger effect = lower value 1.02 | locus YDL005C, strain med2, stronger effect = lower value 1.02 | locus YDL035C, strain GPR1, stronger effect = lower value 0.997 | locus YDL040C, strain nat1, stronger effect = lower value 1.01 | locus YDL074C, strain BRE1, stronger effect = lower value 1.06 | locus YDL101C, strain DUN1, stronger effect = lower value 1.01 | locus YDL134C, strain PPH21, stronger effect = lower value 1 | locus YDL185W, strain tfp1, stronger effect = lower value 0.959 | locus YDL192W, strain arf1, stronger effect = lower value 0.991 | locus YDR001C, strain nth1, stronger effect = lower value 1.02 | locus YDR069C, strain doa4, stronger effect = lower value 1 | locus YDR101C, strain arx1, stronger effect = lower value 0.998 | locus YDR137W, strain rgp1, stronger effect = lower value 1.03 | locus YDR150W, strain NUM1, stronger effect = lower value 0.991 | locus YDR159W, strain sac3, stronger effect = lower value 1.01 | locus YDR162C, strain NBP2, stronger effect = lower value 1.01 | locus YDR195W, strain ref2 1.02 | locus YDR297W, strain sur2, stronger effect = lower value 1.02 | locus YDR318W, strain mcm21, stronger effect = lower value 0.997 | locus YDR334W, strain swr1, stronger effect = lower value 1.02 | locus YDR335W, strain msn5, stronger effect = lower value 1.02 | locus YDR388W, stronger effect = lower value 1 | locus YDR392W, strain spt3, stronger effect = lower value 0.953 | locus YDR502C, strain sam2, stronger effect = lower value 0.994 | locus YEL003W, strain gim4, stronger effect = lower value 1.02 | locus YEL037C, strain rad23, stronger effect = lower value 1.01 | locus YEL061C, strain CIN8 (second series), stronger effect = lower value 1.02 | locus YEL061C, strain CIN8, stronger effect = lower value 1.04 | locus YER015W, strain faa2, stronger effect = lower value 1.01 | locus YER016W, strain bim1, stronger effect = lower value 1 | locus YER110C, stronger effect = lower value 0.979 | locus YER111C, strain swi4, stronger effect = lower value 1.02 | locus YER155C, strain BEM2 (second series), stronger effect = lower value 1.02 | locus YER155C, strain BEM2, stronger effect = lower value 0.984 | locus YER167W, strain BCK2, stronger effect = lower value 0.979 | locus YFR010W, strain ubp6, stronger effect = lower value 1.02 | locus YGL078C, strain dbp3, stronger effect = lower value 0.985 | locus YGL086W, strain mad1, stronger effect = lower value 0.984 | locus YGL167C, strain pmr1, stronger effect = lower value 1.02 | locus YGL173C, strain kem1, stronger effect = lower value 1.01 | locus YGL227W, strain vid30, stronger effect = lower value 1 | locus YGL240W, strain doc1, stronger effect = lower value 1.02 | locus YGL248W, strain PDE1, stronger effect = lower value 1.01 | locus YGL253W, strain hxk2, stronger effect = lower value 1.01 | locus YGR078C, strain PAC10, stronger effect = lower value 1 | locus YGR135W, strain pre9, stronger effect = lower value 1 | locus YGR229C, strain SMI1, stronger effect = lower value 1.02 | locus YGR252W, strain gcn5, stronger effect = lower value 0.986 | locus YHR013C, strain ard1, stronger effect = lower value 1.06 | locus YHR027C, strain rpn1, stronger effect = lower value 1 | locus YHR030C, strain SLT2, stronger effect = lower value 0.984 and 1.02 | locus YHR079C, strain IRE1 (second series), stronger effect = lower value 0.995 | locus YHR079C, strain IRE1, stronger effect = lower value 1.03 | locus YHR094C, strain hxt1, stronger effect = lower value 0.975 | locus YHR129C, strain ARP1, stronger effect = lower value 1.01 | locus YHR142W, strain chs7, stronger effect = lower value 1.01 | locus YHR200W, strain rpn10, stronger effect = lower value 0.992 | locus YIL066C, strain RNR3, stronger effect = lower value 1 | locus YIL073C, strain SPO22, stronger effect = lower value 0.916 | locus YIL125W, strain kgd1, stronger effect = lower value 0.988 | locus YIR030C, strain dcg1, stronger effect = lower value 1 | locus YJL092W, strain hpr5, stronger effect = lower value 1.01 | locus YJL095W, strain BCK1 (second series), stronger effect = lower value 1.01 | locus YJL095W, strain BCK1, stronger effect = lower value 1.09 and 1.01 | locus YJL115W, strain asf1, stronger effect = lower value 1.01 | locus YJL129C, strain trk1, stronger effect = lower value 1.02 | locus YJL134W, strain LCB3, stronger effect = lower value 0.985 | locus YJL154C, strain vps35, stronger effect = lower value 1.01 | locus YJL164C, strain tpk1, stronger effect = lower value 1.02 | locus YJL166W, strain qcr8, stronger effect = lower value 1.02 | locus YJL168C, strain set2, stronger effect = lower value 0.986 | locus YJL187C, strain SWE1 (second series), stronger effect = lower value 0.996 | locus YJL187C, strain SWE1, stronger effect = lower value 1.02 | locus YJR043C, strain POL32, stronger effect = lower value 1.14 | locus YJR066W, strain TOR1, stronger effect = lower value 0.961
